Several values for one entry are separate records, joined by “and”; a condition that tells them apart may be missing. Equal entries are not always repeated. Results filed as inconclusive are left out. Some compounds were tested as several samples or in several runs, with calls that do not always agree. Activity calls are given as the source filed them. Unless noted, calls come from the whole dose curve; as a rule, active = well fitted curve in the direction sought with a large enough effect in the repeat runs; inconclusive = weak or mixed curves; inactive = no such curve, though single readings can be large; an effect the other way counts as inactive or inconclusive.
Experiments:
[1] = qHTS assay for small molecule agonists of the p53 signaling pathway - cell viability (AID 651633; calls by dose curve; note: nearly all actives have a fitted effect of over 30% in size; note: potency is the fitted concentration of half-maximal effect)
In short: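 Viability counter-read: CellTiter-Glo luminescence (30 min, room temperature) in the same p53RE-bla plates. These plates had been exposed to compounds for 16 h at 37 C.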

[2] = qHTS assay for small molecule disruptors of the mitochondrial membrane potential - cell viability (AID 720634; calls by dose curve;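 note: human HepG2 liver cancer cells; series mostly up to about 83 µM; nearly all actives have a fitted effect of over 20% in size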)
In short: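 Luminescence from CellTiter-Glo (ATP content) gave viability in HepG2 cells, read in the same wells as the MMP dye assay after 1 hr compound exposure at 37 C.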

[3] = qHTS assay for small molecule disruptors of the mitochondrial membrane potential (AID 720635); note: potency is the fitted concentration of half-maximal effect
In short: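 Mitochondrial membrane potential tracked with Mito-MPS dye, red aggregates (ex 540/em 590 nm) against green monomers (ex 490/em 535 nm). Compound treatment 1 hr at 37C, dye 30 min in HepG2.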

[4] = qHTS assay to test for compound auto fluorescence at 590 nm (red) in HepG2 cells (AID 720674); note: potency is the fitted concentration of half-maximal effect
In short: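 We screened compounds on adherent HepG2 cells, incubating them for an hour at 37 C in 5% CO2 before reading emission at 590 nm under 540 nm excitation; values reflect equivalence to Rose Bengal sodium fluorescence.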

[5] = qHTS assay to test for compound auto fluorescence at 535 nm (green) in HepG2 cells (AID 720675); note: potency is the fitted concentration of half-maximal effect
[6] = qHTS assay to test for compound auto fluorescence at 460 nm (blue) in HEK293 cells (AID 720678)
In short: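 HEK293 cells (2,000/well, medium with 10% dialyzed FBS) attached 4-5 hr, then exposed to compound overnight at 37C, 5% CO2. Blue fluorescence read at 405/460 nm, with triamterene as reference fluorophore.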

[7] = qHTS assay to test for compound auto fluorescence at 590 nm (red) in HEK293 cells (AID 720679); note: potency is the fitted concentration of half-maximal effect
In short: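 HEK293 cells (2,000/well, 10% dialyzed FBS) attached 4-5 hr, then dosed with compound or DMSO and incubated overnight at 37C, 5% CO2. Red fluorescence read at 540/590 nm, Rose Bengal sodium as reference fluorophore.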

[8] = qHTS assay for small molecules that induce genotoxicity in human embryonic kidney cells expressing luciferase-tagged ATAD5 (AID 651632); note: nearly all actives have a fitted effect of over 15% in size; note: potency is the fitted concentration of half-maximal effect
In short: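 Luminescence read-out: after 16 hr compound exposure at 37C, ATAD5-luciferase HEK293T cells received Amplite, 30 min RT, then CCD imaging. A rise in signal marks genotoxic stress.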

[9] = qHTS assay for small molecules that induce genotoxicity in human embryonic kidney cells expressing luciferase-tagged ATAD5 - cell viability (AID 651634; calls by dose curve; note: nearly all actives have a fitted effect of over 25% in size; note: potency is the fitted concentration of half-maximal effect)
In short: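 HEK293T ATAD5-luc cells, 2,000/well; compound 15.5 hr, 37C/5% CO2; CellTiter-Fluor 30 min, 37C; fluorescence read.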

[10] = qHTS assay for small molecule agonists of the p53 signaling pathway (AID 651631; calls by dose curve; note: nearly all actives have a fitted effect of over 15% in size)
In short: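 p53RE-bla HCT-116 cells; compounds 16 h, 37 °C; LiveBLAzer B/G FRET substrate 2 h RT; fluorescence intensity read-out, qHTS format.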

Measured: Potency
% is set by controls: 0 for no effect and ±100 for the full control effect; tags give direction and shape of the fitted curve or compound fluorescence and quenching.

CN(C)C(=N)N=C(N)N
not listed: [8] | [9] | [10]
inactive: all other assays above

CCCCc1oc2ccccc2c1C(=O)c1cc(I)c(OCCN(CC)CC)c(I)c1
active: [1] 26.6 µM and 48.9 µM
inactive: [8] | [4] | [5] | [7]

Cc1ccc(C(=O)c2cc(O)c(O)c([N+](=O)[O-])c2)cc1
active: [1] 23.7 µM and 54.5 µM | [9] 30.6 µM | [3] 26.6 µM and 4.86 µM
not listed: [10]
inactive: all other assays above

CC(C)OC(=O)C(C)(C)Oc1ccc(C(=O)c2ccc(Cl)cc2)cc1
inactive: [8] | [3] | [4] | [5] | [6] | [7]

c1ccc2sc(SSN3CCOCC3)nc2c1
active: [3] 34.3 µM and 27.3 µM
not listed: [6] | [9] | [10]
inactive: all other assays above

S=C(NC1CCCCC1)NC1CCCCC1
inactive: [8] | [4] | [5] | [7]
active: [3] 53.4 µM and 54.5 µM

CCCCCCCCCC(=O)OC
not listed: [9] | [10]
inactive: all other assays above

O=C(COc1ccc(Cl)cc1)N1CCN(Cc2ccc3c(c2)OCO3)CC1
not listed: [6] | [10]
inactive: all other assays above

COc1ccccc1/C=C/C=O
not listed: [2] | [10]
inactive: all other assays above

CCC(C)c1ccccc1O (centres undefined)
active: [3] 54.1 µM and 30.6 µM
not listed: [10]
inactive: all other assays above

O=C(c1ccccc1)c1ccccc1O
inactive: [8] | [9] | [4] | [5] | [7]
inactive and 61.1 µM (active): [3]

c1ccc2cc(Nc3ccc(Nc4ccc5ccccc5c4)cc3)ccc2c1
not listed: [2] | [10]
inactive: all other assays above

O=C1OC2(c3cc(Br)c(O)c(Br)c3Oc3c2cc(Br)c(O)c3Br)c2c(Cl)c(Cl)c(Cl)c(Cl)c21
inactive: [8] | [2]
active: [1] 54.5 µM | [4] 1.41 µM and 7.94 µM | [5] 17.8 µM | [7] 2.51 µM [fluorescent] and 14.1 µM [fluorescent]

COc1cc([C@@H]2c3cc4c(cc3[C@H](O)[C@H]3COC(=O)[C@H]23)OCO4)cc(OC)c1OC
active: [3] 150 nM and 76.9 nM
not listed: [2] | [8] | [10]
inactive: all other assays above

CCCCC/C=C/C=C/C=O
active: [1] 54 µM | [3] 60.6 µM and 54.5 µM
not listed: [9] | [10]
inactive: all other assays above

Cc1cc2nc3c(=O)[nH]c(=O)nc-3n(C[C@H](O)[C@H](O)[C@H](O)CO)c2cc1C
active: [5] 35.5 µM [middle of 4 runs]
not listed: [3] | [6] | [10]
inactive: all other assays above

C/C=C/C(=O)O
inactive: [8] | [1] | [9] | [4] | [5] | [7]

Cc1ccc2c(n1)Oc1ccc(C(C)C(=O)OCC(=O)N(C)C)cc1C2 (centres undefined)
inactive: [1] | [9] | [4] | [5] | [6] | [7]

O=[N+]([O-])c1ccc2c(c1)Cc1ccccc1-2
inactive: [8] | [1] | [9] | [4] | [5] | [7]

CCCC(=O)O
not listed: [2] | [6] | [10]
inactive: all other assays above

Oc1ccc(O)cc1
active: [1] 21.1 µM and 13.6 µM and 17.2 µM
not listed: [10]
inactive: all other assays above

Clc1nc(Cl)c(Cl)c(Cl)c1Cl
not listed: [2] | [3] | [10]
inactive: all other assays above

COc1c(Cl)c(Cl)c(Cl)c(Cl)c1Cl
inactive: [8] | [1] | [4] | [5] | [6] | [7]

CCCc1c(OCCCCc2nn[nH]n2)ccc(C(C)=O)c1O
26.6 µM (active) and inactive: [1]
active: [3] 26.6 µM
not listed: [9] | [10]
inactive: all other assays above

NC=O
not listed: [6] | [10]
inactive: all other assays above

CC(C(=O)O)c1cccc(C(=O)c2ccccc2)c1 (centres undefined)
not listed: [1] | [8] | [9]
inactive: all other assays above

COC(=O)Nc1nc2ccc(S(=O)c3ccccc3)cc2[nH]1 (centres undefined)
not listed: [10]
inactive: all other assays above

O=P(O)(O)O
inactive: [3] | [4] | [5] | [6] | [7]

CC1=CC2C3CC(C=C3C)C2C1 (centres undefined)
not listed: [2] | [10]
inactive: all other assays above

Nc1ccc(Nc2ccccc2)cc1
1.35 µM (active) and inactive: [3]
not listed: [9] | [10]
inactive: all other assays above

OC[C@H]1O[C@@H]2O[C@H]3[C@H](O)[C@@H](O)[C@@H](O[C@H]4[C@H](O)[C@@H](O)[C@@H](O[C@H]5[C@H](O)[C@@H](O)[C@@H](O[C@H]6[C@H](O)[C@@H](O)[C@@H](O[C@H]7[C@H](O)[C@@H](O)[C@@H](O[C@H]8[C@H](O)[C@@H](O)[C@@H](O[C@H]1[C@H](O)[C@H]2O)O[C@@H]8CO)O[C@@H]7CO)O[C@@H]6CO)O[C@@H]5CO)O[C@@H]4CO)O[C@@H]3CO
inactive: [8] | [1] | [4] | [5] | [6] | [7]

COC(=O)C1=C(C)NC(C)=C(C(=O)OCCN(C)Cc2ccccc2)C1c1cccc([N+](=O)[O-])c1 (centres undefined)
active: [3] 18.8 µM
inactive: [8] | [4] | [5] | [6] | [7]

O=C(O)c1ccccc1Nc1cccc(C(F)(F)F)c1
inactive: [8] | [4] | [5] | [7]
active: [3] 26.6 µM and 43.3 µM

CCCCC(CC)COCC1CO1 (centres undefined)
not listed: [10]
inactive: all other assays above

CC(=O)O[C@]1(C(C)=O)CC[C@H]2[C@@H]3C=C(Cl)C4=CC(=O)[C@@H]5C[C@@H]5[C@]4(C)[C@H]3CC[C@@]21C
inactive: [1] | [9] | [4] | [5] | [7]
active: [3] 30.6 µM

c1cc(N(CC2CO2)CC2CO2)ccc1OCC1CO1 (centres undefined)
inactive: [3] | [4] | [5] | [7]
active: [8] 13.7 µM and 17.2 µM | [1] 68.7 µM

c1ccc(Nc2ccccc2)cc1
active: [3] 61.1 µM and 19.3 µM
not listed: [9] | [10]
inactive: all other assays above

O=C(/C=C/C=C/c1ccc2c(c1)OCO2)N1CCCCC1
active: [8] 10.9 µM
not listed: [3] | [10]
inactive: all other assays above

O=c1oc(=O)c2cc3c(=O)oc(=O)c3cc12
inactive: [8] | [9] | [3] | [4] | [5] | [7]
